Screens from PubChem.
PLK1 PBD inh = PLK1 (human) polo-box domain binding inhibition; 360,000 compounds, 2.8% hits; Plk1 PBD binding of FITC phosphopeptide, fluorescence polarization; Potency, µM, for inactives: max response, negative = inhibition, most hits filed as inhibitors; also: potency is read from the fitted curve at half-maximal effect; series mostly up to about 57 µM; % is scaled to controls: 0 for no effect and ±100 for the full control effect; nearly all actives have a fitted effect of over 65% in size
BAZ2B block = BAZ2B (human) inhibition | Potency, µM (series often up to 114 µM), inactives show at the top dose activity change, negative = inhibition, most hits filed as inhibitors | AlphaScreen BAZ2B-H3K14Ac peptide displacement | 360,000 compounds, 4.4% hits | Q9UIF8; also: potency is read from the fitted curve at half-maximal effect; % is scaled to controls: 0 for no effect and ±100 for the full control effect; nearly all actives have a fitted effect of over 60% in size
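AlphaScreen displacement: compounds (up to 110uM) incubated 30 min at room temperature with a preformed 50 nM BAZ2B/50 nM biotinylated H3K14Ac peptide complex in PBS pH 7.4 with Tween-20. Donor and acceptor beads at 10 ug/mL final added, 20 min light-protected before reading.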
G9a block = blocks human histone lysine methyltransferase G9a | AID 504332 | Q96KQ7 | Potency, µM (titrated, usually from 102 µM), for inactives: at the top dose activity, negative = inhibition, hits mostly inhibitors | G9a H3K9 monomethylation, AlphaScreen, 2 h | 350,000 compounds, 8.8% hits; also: potency is read from the fitted curve at half-maximal effect; % is scaled to controls: 0 for no effect and ±100 for the full control effect; nearly all actives have a fitted effect of over 75% in size
Target sequence (Q96KQ7 913-1193 limits assumed): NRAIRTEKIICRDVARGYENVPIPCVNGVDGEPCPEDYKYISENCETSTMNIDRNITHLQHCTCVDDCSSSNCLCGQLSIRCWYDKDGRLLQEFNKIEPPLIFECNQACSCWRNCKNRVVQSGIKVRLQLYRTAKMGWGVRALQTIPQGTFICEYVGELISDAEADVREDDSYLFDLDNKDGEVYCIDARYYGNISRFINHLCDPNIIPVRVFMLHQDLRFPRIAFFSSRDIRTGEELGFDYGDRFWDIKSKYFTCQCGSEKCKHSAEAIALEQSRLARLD
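Enzyme 20 nM + cpd, 15 min RT; add b-H3K9 pep 500 nM / SAM 20 uM; 2 h RT; anti-H3K9me1 Ab 0.5 ug/mL + SA donor / anti-rabbit acceptor beads 20 ug/mL each, 10 min; AlphaScreen read.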
HP1b chromo inh = HP1-beta chromodomain-methylated histone interaction inhibition; P83916; AlphaScreen HP1-beta / biotin-H3K9me3 peptide binding; Potency, µM (titrated, usually from 114 µM), without a hit: top-dose activity change, negative = inhibition, hits mostly inhibitors; 390,000 compounds, 0.56% hits; also: potency is read from the fitted curve at half-maximal effect; nearly all actives have a fitted effect of over 70% in size
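AlphaScreen: HP1-beta (50 nM) preformed 30 min with biotin-H3(1-18)K9me3 peptide (50 nM) in PBS pH 7.4, 0.01% Tween-20. Compound added for 30 min at RT, then streptavidin donor/nickel chelate acceptor beads (10 ug/mL) for 30 min.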
PI5P4Ka inh = inhibitors of human PI5P4K alpha; P48426; PI5P4Kalpha enzyme, ADP-Glo luminescence, 60 min; stronger effect = lower value; max response, %; 330,000 compounds, 1.2% hits; active = max response of -50% or lower; inconclusive = between -30% and -50%; inactive = -30% or higher; also: value at the top dose of about 77 µM; % is scaled to controls: 0 for no effect and ±100 for the full control effect
Target sequence (P48426 whole entry, looked up): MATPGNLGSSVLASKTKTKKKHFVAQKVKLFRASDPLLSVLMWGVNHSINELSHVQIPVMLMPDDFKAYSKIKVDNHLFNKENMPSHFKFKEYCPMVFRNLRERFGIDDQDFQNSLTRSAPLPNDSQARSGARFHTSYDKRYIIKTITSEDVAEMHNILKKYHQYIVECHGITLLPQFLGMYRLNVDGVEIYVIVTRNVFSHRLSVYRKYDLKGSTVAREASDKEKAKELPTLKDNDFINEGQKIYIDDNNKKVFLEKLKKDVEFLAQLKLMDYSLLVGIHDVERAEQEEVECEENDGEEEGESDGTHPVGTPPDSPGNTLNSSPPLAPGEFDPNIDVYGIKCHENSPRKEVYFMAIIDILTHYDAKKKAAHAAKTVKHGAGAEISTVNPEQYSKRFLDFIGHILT
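Human PI5P4Kalpha with substrate in 0.038 M HEPES pH 7.4, 0.28 mM EGTA, 0.1% CHAPS, 5% DMSO; reaction started with 5 microM ATP (final), 60 min at room temperature. ADP formed read by ADP-Glo luminescence.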
JMJD2A Tudor = blocks the human JMJD2A Tudor domain. 390,000 compounds, 4.4% hits. Potency, µM (top dose mostly 114 µM), without a hit: top-dose activity change, negative = inhibition, hits mostly inhibitors. AlphaScreen JMJD2A-Tudor / H3K4me3 peptide binding; also: potency is read from the fitted curve at half-maximal effect; % is scaled to controls: 0 for no effect and ±100 for the full control effect; nearly all actives have a fitted effect of over 50% in size
An asterisk follows results filed as active; ? = inconclusive; . = no result given; ! = not active in a repeat; [ ] = another dose, or the depositor's remark. Most compounds without a hit are left out; they make up all but 12% or so of the library. Unless noted, calls follow the shape of the dose curve; as a rule, active = well fitted curve in the direction sought with a large enough effect; inconclusive = small, poorly fitted or top-dose-only effect, or another doubt; inactive = no such curve, though single readings can be large; an effect the other way counts as inactive or inconclusive.

SMILES	PLK1 PBD inh	BAZ2B block	G9a block	HP1b chromo inh	PI5P4Ka inh	JMJD2A Tudor
CSc1ccc(CNC(=O)C2CCCN(S(=O)(=O)N(C)c3ccc(F)cc3)C2)cc1 (configuration not stated)	.	-3%	2%[59 µM]	34%	.	-3%
COC(=O)c1scc(C#N)c1N/N=C(\C#N)S(=O)(=O)c1ccc(Cl)cc1	-10%	-37%	45µM*	-9%	0	?
CC(=O)Nc1cccc(/C(C)=N/NC(N)=S)c1	?	-13%	32µM*	-6%	1	-3%
Cc1ccc(C#N)c(SCc2ccccc2F)n1	-5%	141%	.	264%	17	208%
COc1ccc(S(=O)(=O)CC(=O)c2cc3cc(Br)ccc3oc2=O)cc1	1.7µM*	45µM*	25µM*	-16%[57 µM]	-75*	?
CCC(=O)N1CCCc2cc(S(=O)(=O)CCC(=O)Nc3ccccc3C)ccc21	-11%	-15%	?	25%	1	-11%
OC(CCN1CCCCC1)(c1ccccc1)C1C[C@@H]2C=C[C@H]1C2 (some centres not stated)	-3%	-10%	-33%[59 µM]	51%	-3	-15%
O=C(O)CCC(=O)NCCn1c(-c2ccccc2)csc1=Nc1ccccc1	-1%	?	?	1%	-4	-16%
COc1ccc(CC(=O)Nc2nnc(-c3cccc([N+](=O)[O-])c3)s2)cc1	-8%	6%	?	27%	1	-8%
O=S(=O)(c1ccccc1)N1CCNCC1	1%	.	.	17%	-8	14%
O=C(NCCCN1CCN(c2ccccc2)CC1)c1ccc2nc(CCc3ccccc3)oc2c1	.	-37%	?	-4%[57 µM]	.	?
CC(C(=O)N1c2ccccc2CC1C)N1CCN(S(=O)(=O)c2ccccc2F)CC1 (configuration not stated)	-1%	28µM*	?	?	3	3.5µM*
NC(=O)c1ccc(NC(=O)COC(=O)c2cc3c(s2)CCC3)cc1	-9%	.	.	?	?	?
O=C(COc1ccccc1[N+](=O)[O-])c1ccccc1	-13%	-21%	5%[59 µM]	9%	-7	-25%
COC(=O)c1sc(NC(=O)c2ccc3c(c2)OCO3)c(C#N)c1C	-8%	.	.	22%[57 µM]	-3	-3%
O=C(CSc1nc(=O)n(CCCN2CCOCC2)c2c1CCC2)Nc1ccccc1F	3%	-7%	-3%	29%	-2	-3%
CCCCCCC(=O)N(O)C1CC(=O)N(c2ccc(Br)cc2)C1=O (configuration not stated)	?	-10%	0.63µM*	-65%	.	25µM*
O=C1c2ccccc2C(Nc2cccnc2)N1Cc1ccccc1Cl (configuration not stated)	2%	4%	?	43%	-1	-11%
Cc1nc(-c2ccc(NS(=O)(=O)c3ccccc3)cc2)cs1	-19%	-8%	-31%	13%	-13	-6%
Cc1ccc(C(=O)NN2C(=O)c3ccc(S(=O)(=O)c4ccc(C(=O)O)cc4)cc3C2=O)cc1	21µM*	-3%	?	3%	-13	16µM*
Cc1ccc(S(=O)(=O)n2cccc2/C=C/[N+](=O)[O-])cc1	7.5µM*	.	.	.	-22	.
Cc1ccc(Cl)cc1NC1=C/C(=N\S(=O)(=O)c2cccs2)c2ccccc2C1=O	?	10µM*	8.9µM*	4µM*!	?	2.8µM*
OC(C#Cc1ccccn1)c1cccs1 (configuration not stated)	30µM*	7.1µM*	-114%[12.7 µM]	?	-6	45µM*
Cc1cc(N2CCC(C(=O)Nc3ccccc3Cl)CC2)n2nc(C)c(-c3ccc(Cl)cc3)c2n1	.	-5%	-1%[59 µM]	19%	.	-12%
COc1ccc(/C=N/N=C2/NC(=O)C(CC(=O)O)S2)cc1OCc1ccccc1Cl (configuration not stated)	-24%	50µM*	-13%	-13%	?	?
SMILES	PLK1 PBD inh	BAZ2B block	G9a block	HP1b chromo inh	PI5P4Ka inh	JMJD2A Tudor
CC(C)C[C@@H](CNCC(=O)[C@H](C)NC(=O)c1[nH]cnc1C(=O)N[C@H](CN)CC(C)C)NC(=O)c1nc[nH]c1C(=O)N[C@@H](C)C(=O)O	?	.	.	33%	-12	56µM*
CCOC(=O)c1ccc(N/N=C/c2cc(Br)cc([N+](=O)[O-])c2O)cc1	?	?	0.56µM*	?	-11	10µM*
CC1(C)CCc2cc(S(=O)(=O)N3CCN(S(=O)(=O)c4c(F)cccc4F)CC3)ccc2O1	.	.	.	25%	.	-20%
COC(=O)c1cc2oc(C)cc2n1CC(=O)Nc1ccc(OC)c(OC)c1	.	?	-46%[59 µM]	8%	.	-20%
CCCn1c(-c2ccc(F)cc2)n[nH]c1=S	-6%	17%	22µM*	15%	.	5.6µM*
Cc1cccc(NN=C2c3ccccc3-c3ccccc32)c1	-1%	-14%	32µM*	15%	24	-24%
O=C(NC(=S)Nc1ccc(O)cc1)c1cncc(Br)c1	-12%	.	.	10%	-24	-18%
COc1ccccc1NC(=S)Nc1cccc2cnccc12	30µM*	2%	25µM*	-23%	-18	-28%
Cn1c(=O)c2c(nc(CN3CCc4ccccc4C3)n2CCCO)n(C)c1=O	2%	-14%	11µM*	39%	10	1%
O=C(CSc1ncccc1C(=O)O)NC12CC3CC(CC(C3)C1)C2	-9%	?	32µM*	27%	-4	2%
CCC(=O)N1CCc2cc(Br)cc(S(=O)(=O)CCC(=O)NCCc3ccc(Cl)cc3)c21	.	1%	4%[59 µM]	37%	.	-1%
CC(C)(C)c1ccc(CSc2nnc(-c3ccccn3)n2Cc2ccco2)cc1	-5%	?	-5%[12.7 µM]	21%	-2	-23%
O=C(CSc1nnc(-c2ccccn2)n1Cc1ccco1)c1ccc(Cl)cc1	-11%	?	40µM*	13%	1	?
CCOc1ccc(NS(=O)(=O)c2ccc(C(=O)N3CCCCC3)cc2)cc1	1%	-13%	?	34%	-8	-10%
O=C(NC1CC(=O)N(c2ccc(Cl)cc2)C1)c1ccc(S(=O)(=O)N2CCCC2)cc1 (configuration not stated)	.	3%	3%[59 µM]	47%	.	-19%
COc1cccc(CNC(=O)c2cc(S(=O)(=O)N3CCCCC3)cn2C)c1	.	-10%	-15%[59 µM]	7%[57 µM]	.	-12%
CC(C)(C)C1=CC(=O)C(=O)C(C(C)(C)C)=C1	3.8µM*	28µM*	1.6µM*	?	?	18µM*
CC(NCC1COc2ccccc2O1)C(=O)NCc1ccccc1 (configuration not stated)	-1%	35µM*	45µM*	16µM*	-1	1.3µM*
